{"source": "PubChem BioAssay (EPA / NIEHS)", "note": "Active and inactive are the calls of the source. Rule for the calls: active = hit-call score of the fitted dose curve at least 0.9, where 1 is the maximum; inactive = score below 0.9."}
{"read-out": "Insulin Like Growth Factor 1 (IGF1), IGF1 (gene 3479)", "experiment": "LTEA_HepaRG_IGF1: Life Technologies and Expression Analysis (LTEA) Assay for Insulin Like Growth Factor 1 (IGF1) using HepaRG (AID 2283506)", "settings": "mRNA level, 48 h; actives raise or lower the signal", "description": "LTEA_HepaRG is a cell based, multiplexed-readout assay that uses HepaRG, a human liver cell line, with measurements taken at 48 hours after chemical dosing on a 96-well plate.LTEA_HepaRG_IGF1 is one of 102 assay component(s) measured in the LTEA HepaRG cell culture assay. It is a marker of Cell proliferation, survival, death.Data from the assay component LTEA_HepaRG_IGF1 was analyzed into 1 endpoint. This assay endpoint, LTEA_HepaRG_IGF1, was analyzed with bidirectional fitting relative to DMSO as the negative control and baseline of activity. Using a type of inducible reporter, measures of mRNA induction for gain or loss-of-signal activity can be used to understand regulation of transcription factor activity. To generalize the intended target to other relatable targets, this assay endpoint is annotated to the growth factor intended target family, where the subfamily is insulin-like.\nA total of 1060 chemcials from the ToxCast library were tested in eight-point concentration-response experiments. Cell culture and cytotoxicity assays were conducted at Thermo Fisher Scientific's Custom Services facility (Madison, WI). A single lot of human HepaRG cells (Thermo Fisher Scientific, Frederick, MD) was used for the cell culture experiments. 96-well format collagen type I coated plates of human HepaRG cells were prepared using established methods. Briefly, cryopreserved HepaRG cells were thawed, plated at a density of approximately 100,000 cells/well in HepaRG Thaw, Plate, and General Purpose media (HPRG770, Thermo Fisher Scientific), and incubated for 48 hours. 0.5% DMSO was selected as vehicle control to balance the requisite need of DMSO in HepaRG cultures to maintain differentiation (for example, baseline metabolism, proportions of hepatocytes vs. cholangiocytes), while enabling further hepatic receptor pathway activation (for example, PXR and CAR) in response to chemical exposure. 48 hours after plating, the culture medium was replaced with HepaRG Serum-Free Incudtion Media. Cells were exposed to each test chemical in duplicate and maintained in CO2 incubators for another 48 hours. Chemical plates were thawed to room temperature and 200x concentrations of treatment groups were prepared. 8-point conentration-reponse curves were made with the highest exposure at 100 uM, followed by half-log dilutions, all in 0.5% DMSO. Each test plate contained variouse controls, induction positive controls (1mM phenobarbital), cytotoxicity positive controls ([…] aflatoxin B1), vehicle controls (0.5% DMSO), and total lysis controls (0.5% DMSO). Cell morphology images were taken using an Essen IncuCyte FLR automated microscope, with six 96-well plates imaged in about 24 minutes. Images were captured and exported and JPEG files. Spent culture media was transfered to black-well plates for the LDH assay, and remaining media was sorted at -80 C for later use. Cells were treated with RLT buffer and frozen until shipped for gene expression analysis. Total RNA was isolated from the cell suspension in 75 uL of Buffer RLT (Qiagen, Germantown, MD 20874) by Quintiles/Expression Analysis (Durham, NC) using a custom isolation procedure. Total RNA from each plate well was transferred to a preamplification plate. Fluidigm's 96.96 Dynamic ArrayTM (Fluidigm, Amsterdam, the Netherlands) technology was used for gene expression analyses by quantitative reverse transcription polymerase chain reaction (qRT-PCR, performed by Quintiles/Expression Analysis, Durham, NC)89. Standard TaqManTM Assays (Applied Biosystems/ThermoFisher Scientific, Foster City, CA) were used to assess the expression of 93 genes selected based on their selectivity and sensitivity to important hepatic receptors known to be modulated by environmental chemicals; importance in human hepatocyte functionality; and hepatotoxicity. […]"}
{"smiles": "O=Cc1ccccc1C=O", "outcome": "inactive"}
{"smiles": "S=c1[nH]c2ccccc2s1", "outcome": "inactive"}
{"smiles": "CCCCOC(=O)CCCCC(=O)OCCCC", "outcome": "inactive"}
{"smiles": "Cc1c(C)c2c(c(C)c1O)CCC(C)(COc1ccc(CC3SC(=O)NC3=O)cc1)O2", "note": "(stereo not given)", "AC50": "68.5 µM (active)"}
{"smiles": "CCC(C)N(C)C(=O)c1cc2ccccc2c(-c2ccccc2Cl)n1", "note": "(stereo not given)", "AC50": "21.6 µM (active)"}
{"smiles": "CC(=O)O", "outcome": "inactive"}
{"smiles": "CCCCCCCCCCCCCCOS(=O)(=O)O", "AC50": "24.6 µM (active)"}
{"smiles": "CCCCCCC(C=O)=Cc1ccccc1", "outcome": "inactive"}
{"smiles": "CC(C)c1cccc(C(C)C)c1", "outcome": "inactive"}
{"smiles": "Cc1cc(Cc2ccc(N)c(C)c2)ccc1N", "outcome": "inactive"}
{"smiles": "CC(C)COC(=O)CCCCC(=O)OCC(C)C", "outcome": "inactive"}
{"smiles": "N[C@@H](Cc1c[nH]c2ccccc12)C(=O)O", "outcome": "inactive"}
{"smiles": "CC(C)(C)c1ccccc1", "outcome": "inactive"}
{"smiles": "Nc1nc(Cl)nc2c1ncn2[C@H]1C[C@H](O)[C@@H](CO)O1", "AC50": "2.39 µM (active)"}
{"smiles": "Nc1nc(=S)c2[nH]cnc2[nH]1", "AC50": "20.5 µM (active)"}
{"smiles": "Cc1ccc(-c2cc(C(F)(F)F)nn2-c2ccc(S(N)(=O)=O)cc2)cc1", "AC50": "81.3 µM (active)"}
{"smiles": "CCc1nc(N)nc(N)c1-c1ccc(Cl)cc1", "AC50": "11.8 µM (active)"}
{"smiles": "Cc1cc(SC2=C(O)C[C@@](CCc3ccc(N)cc3)(C(C)C)OC2=O)c(C(C)(C)C)cc1CO", "AC50": "4.02 µM (active)"}
{"smiles": "c1ccc2occc2c1", "outcome": "inactive"}
{"smiles": "COC(=O)[C@H]1[C@H]2C[C@@H]3c4[nH]c5cc(OC)ccc5c4CCN3C[C@H]2C[C@@H](OC(=O)c2cc(OC)c(OC)c(OC)c2)[C@@H]1OC", "AC50": "54.4 µM (active)"}
{"smiles": "O=C(O)c1[nH]n(-c2ccc(S(=O)(=O)O)cc2)c(=O)c1N=Nc1ccc(S(=O)(=O)O)cc1", "outcome": "inactive"}
{"smiles": "Oc1ccccc1O", "outcome": "inactive"}
{"smiles": "CCN(CC)CCOc1ccc(C(=C(Cl)c2ccccc2)c2ccccc2)cc1", "AC50": "13.3 µM (active)"}
{"smiles": "NCCOCCOCCN", "outcome": "inactive"}
{"smiles": "CC1=C(C)S(=O)(=O)CCS1(=O)=O", "AC50": "50 µM (active)"}
{"smiles": "CC(=O)O[C@]1(C(C)=O)CC[C@H]2[C@@H]3C=C(Cl)C4=CC(=O)[C@@H]5C[C@@H]5[C@]4(C)[C@H]3CC[C@@]21C", "AC50": "50 µM (active)"}
{"smiles": "C=CCc1ccc(OC)c(OC)c1", "outcome": "inactive"}
{"smiles": "CC(COCC(C)OC(=O)c1ccccc1)OC(=O)c1ccccc1", "note": "(stereo not given)", "outcome": "inactive"}
{"smiles": "CCOCCOCCO", "outcome": "inactive"}
{"smiles": "CCCCC(CC)CO", "note": "(stereo not given)", "outcome": "inactive"}
{"smiles": "O=C(O)c1cccnc1", "outcome": "inactive"}
{"smiles": "CCCCC(CC)COC(=O)CCCCCCCC(=O)OCC(CC)CCCC", "note": "(stereo not given)", "outcome": "inactive"}
{"smiles": "CO[C@@H]1COCC[C@@H]1N[C@@H]1CC[C@@](C(=O)N2CCc3ncc(C(F)(F)F)cc3C2)(C(C)C)C1", "outcome": "inactive"}
{"smiles": "C=CCCCCCCCCCCCC", "outcome": "inactive"}
{"smiles": "NC1CCCCC1", "outcome": "inactive"}
{"smiles": "CC(=O)OC1CC(C)OC(C)O1", "note": "(stereo not given)", "outcome": "inactive"}
{"smiles": "Cc1cn([C@H]2C=C[C@@H](CO)O2)c(=O)[nH]c1=O", "outcome": "inactive"}
{"smiles": "CSc1ccc(Oc2ccc(S(N)(=O)=O)cc2CN(C)C)cc1C", "outcome": "inactive"}
{"smiles": "O=C1NC(=O)C(c2ccccc2)(c2ccccc2)N1", "outcome": "inactive"}
{"smiles": "CC(=O)S[C@H](C(=O)N[C@H]1Cc2ccccc2[C@H]2CCC[C@@H](C(=O)O)N2C1=O)C(C)C", "outcome": "inactive"}
